# Assay results as given in PubChem BioAssay (EPA / NIEHS).
# Some structures have more than one record in an assay (separate samples or runs), and their calls can disagree. Calls of active or inactive are those of the source. Rule for the calls: active = hit-call score of the fitted dose curve at least 0.9, where 1 is the maximum; inactive = score below 0.9.
# Test: APR_HepG2_MicrotubuleCSK_72hr: Apredica 72-hour HepG2 Assay for Microtubule CSK Stabilty (AID 2282919)
# Conditions: HepG2 microtubule cytoskeleton, high-content imaging, actives raise or lower the signal
# Description: APR_HepG2_72hr is a cell-based, multiplexed-readout assay that uses HepG2, a human liver cell line, with measurements taken at 72 hours after chemical dosing in a 384-well plate.APR_HepG2_MicrotubuleCSK_72hr is one of 10 assay component(s) measured or calculated from the APR_HepG2_72hr assay. It is designed to make measurements of protein conformation, a form of conformation reporter, as detected with fluorescence intensity signals by HCS Fluorescent Imaging technology.Data from the assay component APR_HepG2_MicrotubuleCSK_72hr was analyzed into 1 assay endpoint. This assay endpoint, APR_HepG2_MicrotubuleCSK_72hr, was analyzed with bidirectional fitting relative to DMSO as the negative control and baseline of activity. Using a type of conformation reporter, measures of protein for gain or loss-of-signal activity can be used to understand the signaling at the cellular-level. Furthermore, this assay endpoint can be referred to as a primary readout, because this assay has produced multiple assay endpoints where this one serves a signaling function. To generalize the intended target to other relatable targets, this assay endpoint is annotated to the cell morphology intended target family, where the subfamily is cell conformation.
# Cells were treated with dimethyl sulfoxide (DMSO) as a solvent control at a final concentration of 0.5% v/v or with compounds in DMSO with a resulting final DMSO concentration of 0.5% v/v. Compound treatment was done at concentrations of 0.39, 0.78, 1.56, 3.12, 6.24, 12.5, 25, 50, 100, and 200 uM in duplicate on each plate. Cells were treated with compounds for 1, 24, or 72 hr. Carbonyl […] m-chloro-phenylhydrazone (CCCP) and taxol were used as positive controls for mitochondrial function and cytoskeletal stability, respectively; DMSO served as the negative control for this experiment. Cells were fixed by the direct addition of 50 uL formaldehyde in Hank's Balanced Salt Solution (HBSS) to a final concentration of 3.7%. After incubation in the fixation medium for 30 min at room temperature (293-298 K), cells were rinsed twice with HBSS and treated with cell permeabilization buffer (16 uL of 0.5% Triton X-100) for 10 min at room temperature (293-298 K) before labeling. For mitochondrial membrane potential and mitochondrial measurements, pre-fixed cells were incubated with 50 uL of MitoTracker Red CMXRos (Invitrogen) at a concentration of 250 nM for 30 min before fixation. In the remaining cases, post-fixed cells were labeled by incubation with a multiplexed mixture of primary antibodies in HBSS for 60 min at room temperature (293-298 K) to detect immunoreactivity of c-Jun (1:500), phospho-histone H3 (1:100), phospho-histone H2A.x (1:200), p53 (1:400), alpha-tubulin (1:200) and Hoechst 33342 (2 ug/mL). Cells were labeled for multiplexed imaging on two separate plates: a) Hoechst 33342, MitoTracker Red, phospho-histone H3, and alpha-tubulin, and b) Hoechst 33342, phospho-histone H2A.x, and c-Jun. A final rinse with HBSS (50 uL) was performed before analysis. The primary and secondary antibodies for the proteins were phospho-histone H3 (rabbit anti-phospho-histone H3 and FITC-donkey anti-rabbit IgG), phospho-histone H2A.x (mouse anti-phospho-histone H2A.x and FITC-donkey anti-mouse IgG), c-Jun (rabbit anti-phospho-c-Jun and Cy3-donkey anti-rabbit IgG), p53 (sheep anti-p53 and Cy5-donkey anti-sheep IgG), alpha-tubulin (mouse anti-alpha-tubulin and Cy5-donkey anti-mouse IgG). These antibodies are available as the CellCiphr HepG2 assay kit (Millipore).Digital images of each well were captured using a Cellomics ArrayScan VTI (Thermo Scientific Cellomics) (0.8 NA objective, 0.63x optical coupler, and XF-93 filter set) at 20x magnification. The images were acquired using the autofocus feature of the ArrayScan instrument, which entails the following steps. First, the camera focuses on channel 1 (Hoechst 33342), where nuclei are identified. Second, a Z offset of 1 um is used for capturing mitochondria (MitoTracker Red). […]
SMILES,outcome,AC50
COc1nc(C)nc(NC(=O)NS(=O)(=O)c2ccccc2Cl)n1,inactive,
C=CCC1=C(C)[C@@H](OC(=O)[C@@H]2[C@@H](C=C(C)C)C2(C)C)CC1=O,,79.5 µM (active)
N#Cc1cc(Br)c(O)c(Br)c1,inactive,
Oc1ccccc1-c1ccccc1,inactive,
O=C(O)COc1nc(Cl)c(Cl)cc1Cl,inactive,
CNC(=S)S,,26.2 µM (active)
CCOC(=O)CC(SP(=S)(OC)OC)C(=O)OCC (stereo not given),inactive,
COc1nc(C)nc(NC(=O)NS(=O)(=O)c2ccccc2CCC(F)(F)F)n1,inactive,
COC(=O)N(OC)c1ccccc1COc1ccn(-c2ccc(Cl)cc2)n1,,3.29 µM (active)
CS/C(C)=N/OC(=O)N(C)SN(C)C(=O)O/N=C(\C)SC,inactive,
Cc1cc(Cl)ccc1OCC(=O)O,inactive,
CC(C)(C)c1ccc(CSc2cnn(C(C)(C)C)c(=O)c2Cl)cc1,,7.56 µM (active)
CON(C)C(=O)Nc1ccc(Cl)c(Cl)c1,inactive,
C#CCOS(=O)OC1CCCCC1Oc1ccc(C(C)(C)C)cc1 (stereo not given),,2.25 µM (active)
CC1=C(C(=O)Nc2ccccc2)SCCO1,inactive,
Cc1ccc(-c2c(Cl)nc(C#N)n2S(=O)(=O)N(C)C)cc1,,65.3 µM (active)
CN(C)C(=S)SSC(=S)N(C)C,,3.39 µM (active)
CCOP(=S)(OCC)SCn1c(=O)oc2cc(Cl)ccc21,,99.8 µM (active)
O=C(Nc1ccccc1)Nc1ccnc(Cl)c1,,32.5 µM (active)
CC1COC(Cn2cncn2)(c2ccc(Oc3ccc(Cl)cc3)cc2Cl)O1 (stereo not given),,32.6 µM (active)

SMILES,outcome,AC50
Fc1ccc(Oc2ccnc3cc(Cl)cc(Cl)c23)cc1,inactive,
COC(=O)C=C(C)OP(=O)(OC)OC,inactive,
COP(N)(=O)SC (stereo not given),inactive,
CC(C)Oc1cc(-n2nc(C(C)(C)C)oc2=O)c(Cl)cc1Cl,,52.6 µM (active)
CCCCNC(=O)OCC#CI,inactive,18 µM (active)
CCCN(CCC)c1c([N+](=O)[O-])cc(S(N)(=O)=O)cc1[N+](=O)[O-],inactive,
COP(=S)(OC)Oc1nc(Cl)c(Cl)cc1Cl,inactive,
C=CCC1=C(C)C(OC(=O)C2C(C=C(C)C)C2(C)C)CC1=O (stereo not given),inactive,
COc1cnc(OC)n2nc(NS(=O)(=O)c3c(OCC(F)F)cccc3C(F)(F)F)nc12,inactive,
CCNc1nc(Cl)nc(NC(C)C)n1,inactive,
CNC(=O)ON=CC(C)(C)SC,inactive,
CCCCC(CC)COC(=O)c1ccccc1C(=O)OCC(CC)CCCC (stereo not given),inactive,
COc1ccc(C(c2ccc(OC)cc2)C(Cl)(Cl)Cl)cc1,,71 µM (active)
COC(=O)c1ccccc1C(=O)OC,inactive,
C=CC1(C)OC(=O)N(c2cc(Cl)cc(Cl)c2)C1=O (stereo not given),inactive,
CC(C)C1(C)N=C(c2nc3ccccc3cc2C(=O)O)NC1=O (stereo not given),inactive,
N#CC(CCc1ccc(Cl)cc1)(Cn1cncn1)c1ccccc1 (stereo not given),inactive,
CCOc1cc(Oc2ccc(C(F)(F)F)cc2Cl)ccc1[N+](=O)[O-],,19.8 µM (active)
Cc1c(F)c(F)c(COC(=O)C2C(/C=C(\Cl)C(F)(F)F)C2(C)C)c(F)c1F (stereo not given),inactive,
